Only a selection was taken, and hits are over-represented in it overall.
CD40 NFkB inh: inhibitors of CD40-induced NF-kB signaling, primary screen, BL2 cells, luciferase reporter, single point; inhibition, % at 10 µM; 83,000 tested, 0.94% active; CD40L-induced, 4 h;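 active = mean inhibition of at least 50% with a set share of replicates also reaching that level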;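 also: 0% = neutral control wells and 100% = IKK inhibitor VII at 50 µM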
Starred values were filed as active, the others as inactive; [ ] = remark or other dose.

SMILES	CD40 NFkB inh
COc1ccc2c3c(n(C)c2c1)[C@@H](CO)N(C(=O)c1ccc(F)cc1)CC31CN(C(=O)Nc2ccc(F)cc2)C1	0[25 µM]
O=C(CN1C(=O)c2ccccc2S1(=O)=O)Nc1ccccn1	7
CC(=NNC(=O)c1ccncc1)c1ccccc1O	-48
Cc1ccc(OCc2cc(C(=O)N3CCc4sccc4C3)no2)cc1C	38*
CN(C)CC(=O)N[C@@H]1CC[C@H](CCNC(=O)C2CCC2)O[C@H]1CO	-6[25 µM]
COc1ccc2cc3c(N)nn(C(=O)c4cccc(F)c4)c3nc2c1	-1
O=C(Cc1ccccc1)N1C[C@H]2[C@@H](c3ccccc31)[C@@H](CO)N2C(=O)C1CCOCC1	4[25 µM]
C(=C\c1ccc2ccccc2n1)/c1ccccc1	28
O=C(Nc1ccccc1N1CCCCC1)c1ccc(-c2ccc(Cl)cc2)o1	-2
O=C(Nc1ccccc1)N1CC(=O)N2[C@H](CO)[C@@H](c3ccc(C#CC4CCCCC4)cc3)[C@H]2C1	54*[25 µM]
CO[C@H](CN(C)S(=O)(=O)c1ccc(Cl)cc1)[C@H](C)CN(Cc1ccccc1Cl)[C@@H](C)CO	14
C[C@H](CO)N1C[C@H](C)[C@H](CN(C)S(=O)(=O)c2ccc([N+](=O)[O-])cc2)OCc2ccccc2-c2c(n(C)c3ccccc23)C1=O	63*[25 µM]
Nc1nc2ccccc2cc1S(=O)(=O)c1ccccc1	6
COC(=O)CCCNc1ncccc1[N+](=O)[O-]	7
C[C@H](CO)N1C[C@H](C)[C@H](CN(C)S(=O)(=O)c2cccc(F)c2)OCc2ccccc2-c2c(n(C)c3ccccc23)C1=O	-3
N#C[C@H]1[C@@H](c2ccc(C#CC3CCCCC3)cc2)[C@H](CO)N1C(=O)Nc1ccc(F)cc1	55*[25 µM]
COc1ccc(NC(=O)Nc2ccc3c(c2)C(=O)N([C@H](C)CO)C[C@@H](C)[C@@H](CN(C)Cc2ccc(C(F)(F)F)cc2)OCCCC[C@@H](C)O3)cc1	5
COc1ccc(C)cc1S(=O)(=O)N1CCCC(C(=O)NC2CC2)C1 (stereo not drawn)	12
Cc1ccc(S(=O)(=O)N2CCN(C(=O)COC(=O)CCOc3ccccc3C)CC2)c(C)c1	-6
c1ccc(-c2noc(C3CCC3)n2)nc1	2
CCCNC(=O)N1[C@@H](C#N)[C@@H](c2ccc(-c3cccnc3)cc2)[C@@H]1CO	6[25 µM]
CCc1csc(N2[C@@H](C#N)[C@@H](c3ccc(C#Cc4ccc(F)cc4)cc3)[C@@H]2CO)n1	20[25 µM]
Cc1ccc(CN2CCNC(=O)C2CC(=O)N(C)C2CCCCC2)cc1 (stereo not drawn)	5
N#CC1(NC(=O)Cn2ncc(Cl)c(Cl)c2=O)CCCCC1	119*
CO[C@@H]1CN(C)C(=O)c2cc(NC(=O)CC(F)(F)F)ccc2OC[C@H](C)N(CC2CC2)C[C@H]1C	6[25 µM]
SMILES	CD40 NFkB inh
CCNC[C@@H]1[C@@H](c2ccc(C#Cc3ccccn3)cc2)[C@@H](CO)N1C(=O)C1CC1	12[25 µM]
O=C(c1cccc(F)c1)N1C[C@@H]2[C@H](c3ccccc31)[C@H](CO)N2C(=O)C1CC1	2
c1ccc(-c2cccc(-c3ccccn3)n2)nc1	10
COc1ccccc1C(=O)NCCC(=O)Nc1ccc(C)cn1	8
O=c1[nH]c(CSc2ccccn2)nc2ccccc12	-21
N#C[C@H]1[C@H](c2ccc(C#Cc3ccc(F)cc3)cc2)[C@H](CO)N1C(=O)C1CCCC1	-13
O=C(O)[C@H]1[C@H](CO)[C@H]2Cn3c(ccc(C4=CCCCC4)c3=O)[C@H]2N1C(=O)c1ccccc1F	12[25 µM]
COc1ccc(S(=O)(=O)Nc2ccc3c(c2)C(=O)N([C@H](C)CO)C[C@@H](C)[C@H](CN(C)Cc2ccc(C(F)(F)F)cc2)OCCCC[C@@H](C)O3)cc1	50*[25 µM]
CC(C)NC(=O)N1[C@H](C#N)[C@H](c2ccc(C#CC3CCCCC3)cc2)[C@@H]1CO	9
CCc1cnc(N2[C@H](C#N)[C@@H](c3ccc(C#Cc4ccccc4F)cc3)[C@H]2CO)s1	-2[25 µM]
CC(C)C[C@H]1COCc2cn(nn2)CC[C@@H](C)C(=O)N1	8[25 µM]
O=C(Cn1c(=O)oc2cc(S(=O)(=O)N3CCCC3)ccc21)Nc1ccccn1	2
COc1ccc(C(=O)N2CCC(N3CCN(c4ccccc4)CC3)CC2)cc1	3
O=C(O)c1cc2ccccc2c2c1C(=O)c1ccccc1-2	7
O=C(N/N=C1\CCc2ccccc21)c1ccccc1O	25
O=C(c1cc(-c2cccs2)on1)N1CCc2ccccc2C1	-18
CCOc1ccc(S(=O)(=O)N2CCOCC2)cc1NC(=O)CCOc1ccc(C(C)(C)C)cc1	1
CC(C)OCCCNC(=O)CNC(=O)c1ccc(Cl)c(Cl)c1	27*
CCOC(=O)N1Cc2cc3ccccc3nc2C1	-62
COc1ccc(-c2cc(C(=O)N3CC(C)CC(C)C3)c3ccccc3n2)cc1 (stereo not drawn)	-13
N#C[C@H]1[C@@H](c2ccc(C#Cc3ccccc3F)cc2)[C@H](CO)N1C(=O)C1CC1	30[25 µM]
CCN(Cc1ccccc1)S(=O)(=O)c1ccc(C(=O)N(CCCN(C)C)c2nc3cc4c(cc3s2)OCCO4)cc1	16
COc1cc2c(cc1OC)CN(C(=O)c1ccc(Cl)c(S(=O)(=O)N3CCCC3)c1)CC2	0
O=C(C[C@@H]1CC[C@H]2[C@@H](COC[C@@H](O)CN2Cc2cc(F)ccc2F)O1)NCc1ccc(Oc2ccccc2)cc1	51*[25 µM]
O=C(Nc1ccccc1F)N1CCCCN2[C@H](C1)[C@@H](c1ccc(/C=C/c3ccccc3)cc1)[C@@H]2CO	-2[25 µM]
SMILES	CD40 NFkB inh
Cc1cc(C(=O)COC(=O)c2ccccc2O)c(C)n1Cc1cccs1	108*
COc1ccc(CN(C)C[C@H]2Oc3ccc(NS(=O)(=O)c4ccc(Cl)cc4)cc3CC(=O)N([C@@H](C)CO)C[C@@H]2C)cc1	13
N#CCC(=O)Nc1ccc(C(=O)OCC(=O)c2ccc3c(c2)OCO3)cc1	-63
O=C(OCC(=O)N1CCN(c2ccccc2)CC1)c1ccccc1OC(F)F	-11
C[C@@H]1CN([C@@H](C)CO)C(=O)Cc2cc(NC(=O)CCC(F)(F)F)ccc2O[C@H]1CN(C)S(C)(=O)=O	-19
COCC(C)n1c(C)cc(C(=O)COC(=O)c2cccn2C)c1C (stereo not drawn)	52*
C=CCOc1ccc(/C=C/C(=O)OCC(=O)N2CCC(c3ccccc3)=N2)cc1	-2
CC(=O)Nc1ccc2c(c1)CC(=O)N(C)C[C@@H](C)[C@H](CN(C)S(C)(=O)=O)O2	1
CC1(O)C(O)C(CO)OC1n1cnc2c(NC3CCCC3)nc(Cl)nc21 (stereo not drawn)	-2[25 µM]
CCOc1ccccc1Nc1nnc(SCC(=O)N(C)C2CCS(=O)(=O)C2)s1 (stereo not drawn)	5
CCCCNC(=O)C1(C)CCN1C(=O)c1ccc(C)c(F)c1 (stereo not drawn)	3
O=C(C1CCCC1)N1CC[C@H]2[C@H](CO)Nc3ccc(-c4cccc(F)c4)cc3[C@H]21	-6
Cc1cc(NCCCn2ccnc2)n2ncc(-c3ccccc3)c2n1	88*
CCOc1ccc(CCNC(=O)C2CC(=O)N(Cc3ccc(C)cc3)C2)cc1OCC (stereo not drawn)	-11
COc1ccccc1C#Cc1ccc([C@@H]2[C@@H](C#N)N(C(=O)C3CCCCC3)[C@@H]2CO)cc1	-1
CC(=O)Nc1ccc(NC(=O)CC2(CC(=O)N3CCOCC3)CCCC2)cc1	10
O=C(CCl)Nc1ccccc1C(=O)NCc1ccccc1	10
OC(CCN1CCCCC1)c1ccc(-c2ccccc2)cc1 (stereo not drawn)	57*
COc1cccc(/C=C/C(=O)OCC(=O)NC2CCCCCCC2)c1	5
COc1ccc(-c2ccc(NC(=O)c3ccco3)cc2)nn1	82*
O=C(Nc1ccc(C(F)(F)F)cc1)Nc1ccc2c(c1)[C@H]1C[C@@H](CC(=O)N3CCc4ccccc4C3)O[C@@H](CO)[C@H]1O2	65*[25 µM]

High-throughput results: PubChem BioAssay, Broad Institute
